In the supplement of paper PMC7156485 one finds cell number and H1.0 immunofluorescence intensity data, which are given here for 25 compounds.

Molecules are shown by their SMILES. ± gives the standard deviation of the averaged measurements.

Holding throughout (conditions): concentration: 10 µM; 24 h
Assay [1] concerns HCC1569. Description: cell number relative to DMSO (% of DMSO); higher = more cells (less growth inhibition / toxicity). In a few lines: (§1)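 In 384-well plates holding 800 HCC1569 or TDF cells per well in RPMI with 10% FBS, compounds were tested at 10 µM for 24 h at 37 °C in triplicate. Fixation used 3.7% formaldehyde. Staining used a rabbit anti-H1.0 antibody with an AlexaFluor 647 secondary, plus DAPI. Each value, H1.0 nuclear intensity or cell number, is a median of replicates shown as percent of the plate control, and HCC1569 values were smoothed for positional effects.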

In assay [2] the test system is TDF. The assay is described as above. In a few lines:
as §1

The test system of assay [3] is TDF. Description: H1.0 immunofluorescence intensity relative to DMSO (% of DMSO); higher = stronger H1.0 induction, active = 120 or more. Summed up: as §1
Assay [4] has as its system HCC1569. Description: H1.0 immunofluorescence intensity relative to DMSO (% of DMSO); higher = stronger H1.0 induction, active = 140 or more. Summed up: as §1
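For H1.0 immunofluorescence intensity relative to DMSO in this document: TDF is a line of transformed human dermal fibroblasts of mesenchymal origin.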
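For cell number relative to DMSO in this document: TDF denotes transformed human dermal fibroblasts of mesenchymal origin.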

In the case of `N[C@@H](Cc1ccc(O)c(I)c1)C(=O)O` [3-Iodo-L-tyrosine], the cell number came out at 108 in the assay with HCC1569 [1] and 110 in the assay on TDF [2]. Moreover, the results for the H1.0 immunofluorescence intensity with TDF [3] and in the assay on HCC1569 [4] were 87.8 (inactive) and 88.9 (inactive), respectively.

`CC(O)C1C(=O)N2C(C(=O)O)=C(SC3CNC(C(=O)N(C)C)C3)C(C)C12` (stereo not given) [Meropenem]: the results for the cell number in the assay on HCC1569 [1] and in the assay on TDF [2] were 105 and 98.2, respectively. Moreover, the results for the H1.0 immunofluorescence intensity with TDF [3] and in the assay on HCC1569 [4] were 97 (inactive) and 94.3 (inactive), respectively.

Turning to `Cl.NCCS` [Cysteamine hydrochloride], the values for the cell number with HCC1569 [1] and in the assay with TDF [2] were 101 and 99.7, respectively. For the same compound, the H1.0 immunofluorescence intensity with TDF [3] was 91.2 (inactive); in the assay with HCC1569 [4] it was 101 (inactive).

On to `CC1CC2C3CCC4=CC(=O)C=CC4(C)C3(F)C(O)CC2(C)C1(O)C(=O)CO` (stereo not given) [Dexamethasone], for which the cell number was 100 in the assay on HCC1569 [1] and 102 in the assay with TDF [2]. In addition, the H1.0 immunofluorescence intensity in the assay on TDF [3] is 81.6 (inactive); in the assay with HCC1569 [4], 112 (inactive).

Regarding `COC1C(N(C)C(=O)c2ccccc2)CC2OC1(C)n1c3ccccc3c3c4c(c5c6ccccc6n2c5c31)C(=O)NC4` (stereo not given) [Staurosporine, N-benzoyl-], the results for the cell number in the assay with HCC1569 [1] and in the assay with TDF [2] were 66 and 53.5, respectively. Besides, the H1.0 immunofluorescence intensity with TDF [3] was 82.4 (inactive); in the assay with HCC1569 [4], 108 (inactive).

On to `COC(=O)C(N)Cc1ccc(Cl)cc1.Cl` (racemic) [DL-p-Chlorophenylalanine methyl ester hydrochloride], for which the cell number with HCC1569 [1] is 97.3; in the assay with TDF [2], 92.3. In addition, the values for the H1.0 immunofluorescence intensity with TDF [3] and in the assay with HCC1569 [4] were 107 (inactive) and 104 (inactive), respectively.

For the compound `CCC1(O)CC2CN(CCc3c([nH]c4ccccc34)C(C(=O)OC)(c3cc4c(cc3OC)N(C)C3C(O)(C(=O)OC)C(OC(C)=O)C5(CC)C=CCN6CCC43C65)C2)C1.O=S(=O)(O)O` (stereo not given) [Vinblastine sulfate], the results for the cell number in the assay with HCC1569 [1] and with TDF [2] were 53.3 and 11.2, respectively. The figures for the H1.0 immunofluorescence intensity in the assay on TDF [3] and in the assay with HCC1569 [4] were 156 (active) and 131 (inactive), respectively.

In the case of `Cn1ccc(NC(=O)c2cc(Oc3ccc(C(=O)N4CCC4)c(F)c3)c3c(c2)OC(C)(C)C3)n1`, the cell number in the assay with HCC1569 [1] amounted to 103; with TDF [2], 94.2. For the same compound, the H1.0 immunofluorescence intensity is 102 (inactive) in the assay on TDF [3] and 105 (inactive) in the assay with HCC1569 [4].

Turning to `O=C(C=Cc1ccc(O)c(O)c1)OCCc1ccccc1` [Caffeic acid phenethyl ester], the cell number came out at 69.1 in the assay with HCC1569 [1] and 81 with TDF [2]. Also, the values for the H1.0 immunofluorescence intensity in the assay on TDF [3] and in the assay with HCC1569 [4] were 94.7 (inactive) and 108 (inactive), respectively.

For `O.Oc1cc(O)c2c(c1)OC(c1ccc(O)c(O)c1)C(O)C2` (single isomer, unassigned; (+)) [(+)-Catechin Hydrate], the cell number is 98.9 in the assay with HCC1569 [1] and 110 in the assay with TDF [2]. Further, the H1.0 immunofluorescence intensity is 90.6 (inactive) in the assay on TDF [3] and 91.7 (inactive) in the assay with HCC1569 [4].

For `NC(C(=O)O)C1CC1C(=O)O` [(2S,1'S,2'S)-2-(carboxycyclopropyl)glycine], the cell number in the assay on HCC1569 [1] turned out to be 105; with TDF [2] it was 110. Also, the H1.0 immunofluorescence intensity in the assay on TDF [3] is 85.1 (inactive); in the assay with HCC1569 [4], 83.4 (inactive).

For `CNNCc1ccc(C(=O)NC(C)C)cc1` [Procarbazine], the cell number was determined as 102 with HCC1569 [1] and 106 with TDF [2]. In addition, the H1.0 immunofluorescence intensity was 92.4 (inactive) in the assay with TDF [3] and 108 (inactive) with HCC1569 [4].

With `Cl.Nc1ccn(C2OC(CO)C(O)C2O)c(=O)n1` [Cytosine-1-beta-D-arabinofuranoside hydrochloride], the cell number in the assay on HCC1569 [1] amounted to 75.3; with TDF [2], 45.5. The results for the H1.0 immunofluorescence intensity in the assay with TDF [3] and in the assay with HCC1569 [4] were 121 (active) and 100 (inactive), respectively.

On to `Cc1cc(C2CCCCC2)n(O)c(=O)c1.NCCO` [Ciclopirox ethanolamine], for which the cell number in the assay with HCC1569 [1] was 78.7; with TDF [2], 58.8. For the same compound, the H1.0 immunofluorescence intensity is 93.2 (inactive) with TDF [3] and 102 (inactive) in the assay with HCC1569 [4].

For `CC(=O)Nc1nnc(S(N)(=O)=O)s1` [Acetazolamide], the cell number stood at 104 in the assay on HCC1569 [1] and 106 in the assay on TDF [2]. Moreover, the H1.0 immunofluorescence intensity in the assay on TDF [3] was 86.9 (inactive); in the assay with HCC1569 [4] it was 83.3 (inactive).

On to `Oc1cc(O)cc(C=Cc2ccc(O)c(O)c2)c1` [Piceatannol], for which the values for the cell number in the assay on HCC1569 [1] and in the assay on TDF [2] were 90.4 ± 5.3 and 93.7 ± 4.5, respectively. Besides, the H1.0 immunofluorescence intensity is 97.2 (inactive) in the assay on TDF [3] and 114 (inactive) with HCC1569 [4].

Take `O=c1[nH]c(=O)n(C2CC(O)C(CO)O2)cc1F` (stereo not given) [Floxuridine]: the cell number with HCC1569 [1] came to 81.3; in the assay on TDF [2], 61.1. The figures for the H1.0 immunofluorescence intensity with TDF [3] and with HCC1569 [4] were 112 (inactive) and 119 (inactive), respectively.

Consider `CCCCCCCCC=CCCCCCCCCCCCCC(=O)O` [14(Z)-Tricosenoic acid], for which the cell number in the assay with HCC1569 [1] was 100; in the assay on TDF [2], 106. The H1.0 immunofluorescence intensity with TDF [3] is 100 (inactive); with HCC1569 [4], 101 (inactive).

On to `O=C1NC(=O)c2cc(Nc3ccc(F)cc3)c(Nc3ccc(F)cc3)cc21` [PKCbII/EGFR Inhibitor], for which the values for the cell number in the assay on HCC1569 [1] and with TDF [2] were 95.1 and 111, respectively. The H1.0 immunofluorescence intensity in the assay on TDF [3] was 89.7 (inactive); with HCC1569 [4], 121 (inactive).

As for `Cl.O[C@H](c1cc(C(F)(F)F)nc2c(C(F)(F)F)cccc12)[C@@H]1CCCCN1`, the cell number in the assay on HCC1569 [1] is 52; with TDF [2], 56.7. In addition, the H1.0 immunofluorescence intensity was 131 (active) in the assay on TDF [3] and 170 (active) in the assay on HCC1569 [4].

For `CC(=O)OC1(C(C)=O)CCC2C3C=C(Cl)C4=CC(=O)C5CC5C4(C)C3CCC21C` (stereo not given) [Cyproterone acetate], the cell number in the assay on HCC1569 [1] came to 91.8; in the assay with TDF [2] it was 99.8. Further, the H1.0 immunofluorescence intensity in the assay on TDF [3] is 92.2 (inactive); in the assay on HCC1569 [4], 98.5 (inactive).

As to `Oc1cc(O)c2c(c1)OC(c1ccc(O)c(O)c1)C(O)C2` (single isomer, unassigned; (-)) [(-)-Epicatechin], the cell number in the assay with HCC1569 [1] is 102; with TDF [2] it was 106. Moreover, the H1.0 immunofluorescence intensity in the assay with TDF [3] was 100 (inactive); with HCC1569 [4], 89.2 (inactive).

As for `CCC1(O)CC(OC2CC(N(C)C)C(OC3CC(O)C(OC4CCC(=O)C(C)O4)C(C)O3)C(C)O2)c2c(cc3c(c2O)C(=O)c2c(O)cccc2C3=O)C1C(=O)OC` (stereo not given) [Aclarubicin], the cell number in the assay on HCC1569 [1] was 83.2; with TDF [2], 55.5. In addition, the H1.0 immunofluorescence intensity in the assay on TDF [3] was 129 (active); in the assay with HCC1569 [4], 210 (active).

For the compound `Cn1c(=O)c2[nH]cnc2n(C)c1=O.Cn1c(=O)c2[nH]cnc2n(C)c1=O.NCCN` [Aminophylline ethylenediamine], the cell number with HCC1569 [1] was 103; in the assay with TDF [2] it was 102. Further, the H1.0 immunofluorescence intensity in the assay with TDF [3] was 98.7 (inactive); with HCC1569 [4], 93.8 (inactive).

As for `CC[C@H](NC(=O)c1c(O)c(-c2ccccc2)nc2ccccc12)c1ccccc1`, the figures for the cell number in the assay with HCC1569 [1] and in the assay with TDF [2] were 101 and 98.3, respectively. Moreover, the H1.0 immunofluorescence intensity in the assay on TDF [3] was 97.8 (inactive); in the assay on HCC1569 [4], 107 (inactive).
